By AC50 is commonly meant the midpoint of the concentration-response curve, whichever way the signal moves.

Among the data in PubChem BioAssay (EPA / NIEHS) are outcome and AC50 values, retold here.

Holding throughout (details): mRNA level, 48 h; actives raise or lower the signal
Read-out in assay [1]: Phosphatase and tensin (PTEN), PTEN (gene 5728)
The assay can be described thus: LTEA_HepaRG_PTEN: Life Technologies and Expression Analysis (LTEA) Assay for Phosphatase and tensin (PTEN) using HepaRG (AID 2283523). A digest of the protocol: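 HepaRG cells, 48 h after plating, exposed in duplicate for 48 h in serum-free induction medium to 8 half-log concentrations up to 100 uM (0.5% DMSO). PTEN mRNA by qRT-PCR, normalized to ACTB, GAPDH, POLR2A; bidirectional fit versus DMSO.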

Read-out in assay [2]: solute carrier (SLC22A1), SLC22A1 (gene 6580)
In words: LTEA_HepaRG_SLC22A1: Life Technologies and Expression Analysis (LTEA) Assay for solute carrier (SLC22A1) using HepaRG (AID 2283524). A digest of the protocol: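 Differentiated human HepaRG cells in serum-free induction medium, exposed 48 h in duplicate to 8-point half-log series from 100 µM top in 0.5% DMSO. SLC22A1 mRNA by TaqMan qRT-PCR normalized to ACTB, GAPDH, POLR2A; bidirectional fit versus DMSO.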

Read-out in assay [3]: Pyruvate Dehydrogenase Kinase 4 (PDK4), PDK4 (gene 5166)
In words: LTEA_HepaRG_PDK4: Life Technologies and Expression Analysis (LTEA) Assay for Pyruvate Dehydrogenase Kinase 4 (PDK4) using HepaRG (AID 2283525). A digest of the protocol: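 HepaRG cells plated 48 h, then switched to serum-free induction medium and exposed in duplicate for 48 h to 8 half-log concentrations from 100 uM in 0.5% DMSO. PDK4 mRNA measured by qRT-PCR, normalized to ACTB, GAPDH and POLR2A; bidirectional fit versus DMSO.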

Read-out in assay [4]: NAD(P)H dehydrogenase [quinone] 1 (NQO1), NQO1 (gene 1728)
The assay can be described thus: LTEA_HepaRG_NQO1: Life Technologies and Expression Analysis (LTEA) Assay for NAD(P)H dehydrogenase [quinone] 1 (NQO1) using HepaRG (AID 2283526). A digest of the protocol: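 Human HepaRG hepatic cells received chemicals for 48 h in serum-free induction medium with 0.5% DMSO, up to 100 uM. Expression was assessed by TaqMan qRT-PCR against housekeeping controls and fitted bidirectionally against DMSO.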

Read-out in assay [5]: Nuclear factor erythroid 2-related factor 2 (Homo sapiens) (UniProt Q16236)
The assay can be described thus: LTEA_HepaRG_NFE2L2: Life Technologies and Expression Analysis (LTEA) Assay for Nuclear factor erythroid 2-related factor 2 (NFE2L2) Transcription Factor using HepaRG (AID 2283527).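 For outcome: TaqMan qRT-PCR transcript level normalised to ACTB GAPDH and POLR2A housekeeping genes.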 A digest of the protocol:
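Differentiated human HepaRG cells, serum-free induction medium, exposed 48 h in duplicate to eight half-log concentrations up to 100 uM in 0.5% DMSO. NFE2L2 mRNA by Fluidigm TaqMan qRT-PCR, normalised to ACTB, GAPDH, POLR2A; bidirectional change versus DMSO.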

Read-out in assay [6]: succinate dehydrogenase complex iron sulfur subunit B (SDHB), SDHB (gene 6390)
In words: LTEA_HepaRG_SDHB: Life Technologies and Expression Analysis (LTEA) Assay for succinate dehydrogenase complex iron sulfur subunit B (SDHB) using HepaRG (AID 2283528). The procedure, abridged: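 A human HepaRG culture in serum-free induction medium received test chemicals for 48 h over an eight-point range capped at 100 uM. SDHB expression change was quantified by qRT-PCR.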

Read-out in assay [7]: Signal transducer and activator of transcription 3 (Homo sapiens) (UniProt P40763)
In words: LTEA_HepaRG_STAT3: Life Technologies and Expression Analysis (LTEA) Assay for Signal transducer and activator of transcription (STAT3) using HepaRG (AID 2283529). The procedure, abridged: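 Differentiated HepaRG cells, serum-free induction medium, dosed 48 h in duplicate, 8 half-log concentrations from 100 uM in 0.5% DMSO. STAT3 mRNA by qRT-PCR, normalised to ACTB, GAPDH, POLR2A; bidirectional fit versus DMSO.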

Read-out in assay [8]: solute carrier (SLCO1B1), SLCO1B1 (gene 10599)
In words: LTEA_HepaRG_SLCO1B1: Life Technologies and Expression Analysis (LTEA) Assay for solute carrier (SLCO1B1) using HepaRG (AID 2283530). A digest of the protocol:
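Gain or loss of SLCO1B1 mRNA is fitted against the 0.5% DMSO vehicle in human HepaRG liver cells treated 48 h at up to 100 uM in half-log steps. Expression comes from qRT-PCR normalized to endogenous controls.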

Read-out in assay [9]: sulfotransferase 2A1 (SULT2A1), SULT2A1 (gene 6822)
In words: LTEA_HepaRG_SULT2A1: Life Technologies and Expression Analysis (LTEA) Assay for sulfotransferase 2A1 (SULT2A1) using HepaRG (AID 2283531). The procedure, abridged:
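Cells were plated and cultured 48 h, switched to serum-free induction medium, then dosed in duplicate for 48 h (8 concentrations, max 100 uM). RNA was isolated and SULT2A1 expression measured by qRT-PCR; gain or loss of signal fitted relative to DMSO.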

Read-out in assay [10]: Transforming Growth Factor (TGFB1), TGFB1 (gene 7040)
The assay can be described thus: LTEA_HepaRG_TGFB1: Life Technologies and Expression Analysis (LTEA) Assay for Transforming Growth Factor (TGFB1) Transporter using HepaRG (AID 2283533). A digest of the protocol: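 Expression change of TGFB1 in human HepaRG cells is measured after a 48 h chemical exposure, up to 100 uM in 0.5% DMSO vehicle. Curves are fitted in both directions relative to the DMSO baseline.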

Read-out in assay [11]: TIMP1, TIMP1 (gene 7076)
In words: LTEA_HepaRG_TIMP1: Life Technologies and Expression Analysis (LTEA) Assay for TIMP1 using HepaRG (AID 2283534).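 Note: TaqMan qRT-PCR signal normalized to ACTB GAPDH and POLR2A housekeeping genes.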 A digest of the protocol:
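We dosed human liver HepaRG cultures for 48 hours with up to 100 uM test chemical and measured TIMP1 expression by qRT-PCR. Activity in either direction is fitted relative to the 0.5% DMSO vehicle.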

Read-out in assay [12]: Tumor necrosis factor receptor 1 (TNFRSF1A), TNFRSF1A (gene 7132)
The assay can be described thus: LTEA_HepaRG_TNFRSF1A: Life Technologies and Expression Analysis (LTEA) Assay for Tumor necrosis factor receptor 1 (TNFRSF1A) using HepaRG (AID 2283535). The procedure, abridged:
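Expression of TNFRSF1A in human HepaRG liver cells was measured by qRT-PCR 48 h after chemical dosing (maximum 100 uM). Bidirectional curve fitting used 0.5% DMSO as baseline.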

Read-out in assay [13]: Thyroid Hormone Responsive (THRSP), THRSP (gene 7069)
The assay can be described thus: LTEA_HepaRG_THRSP: Life Technologies and Expression Analysis (LTEA) Assay for Thyroid Hormone Responsive (THRSP) using HepaRG (AID 2283536). A digest of the protocol:
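Differentiated HepaRG cells treated 48 h in serum-free induction medium with 8 half-log concentrations up to 100 uM (0.5% DMSO), duplicates. THRSP mRNA by TaqMan qRT-PCR normalised to ACTB, GAPDH, POLR2A; bidirectional fit versus DMSO.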

Read-out in assay [14]: UDP glucuronosyltransferase (UGT1A1), UGT1A1 (gene 54658)
In words: LTEA_HepaRG_UGT1A1: Life Technologies and Expression Analysis (LTEA) Assay for UDP glucuronosyltransferase (UGT1A1) using HepaRG (AID 2283538). A digest of the protocol:
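Human liver HepaRG cultures receive test chemical for 48 h, up to 100 uM in 0.5% DMSO, with phenobarbital induction controls. UGT1A1 mRNA is measured by qRT-PCR and normalized to ACTB, GAPDH and POLR2A.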

Read-out in assay [15]: UDP glucuronosyltransferase (UGT1A6), UGT1A6 (gene 54578)
In words: LTEA_HepaRG_UGT1A6: Life Technologies and Expression Analysis (LTEA) Assay for UDP glucuronosyltransferase (UGT1A6) using HepaRG (AID 2283539). A digest of the protocol:
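Endpoint is UGT1A6 transcript induction or loss in a human liver cell line, quantified by TaqMan qRT-PCR 48 h after dosing. Concentrations ran from 100 uM downward in half-log steps in 0.5% DMSO; activity was fitted in both directions versus vehicle.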

Read-out in assay [16]: X-box binding protein 1 (XBP1), XBP1 (gene 7494)
The assay can be described thus: LTEA_HepaRG_XBP1: Life Technologies and Expression Analysis (LTEA) Assay for X-box binding protein 1 (XBP1) using HepaRG (AID 2283540). The procedure, abridged:
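Human HepaRG monolayers receive test chemical for 48 h across an eight-point half-log series starting at 100 uM. XBP1 mRNA gain or loss is scored against DMSO by qRT-PCR.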

Read-out in assay [17]: Transforming Growth Factor (TGFA), TGFA (gene 7039)
The assay can be described thus: LTEA_HepaRG_TGFA: Life Technologies and Expression Analysis (LTEA) Assay for Transforming Growth Factor (TGFA) using HepaRG (AID 2283532). The procedure, abridged:
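Differentiated HepaRG cells exposed 48 hours in serum-free induction medium, 0.5% DMSO vehicle, 8-point half-log series from 100 uM, in duplicate. TGFA mRNA by TaqMan qRT-PCR, normalised to ACTB, GAPDH, POLR2A; bidirectional fit versus DMSO.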

Read-out in assay [18]: Nuclear factor NF-kappa-B p105 subunit (Homo sapiens) (UniProt P19838)
The assay can be described thus: LTEA_HepaRG_NFKB1: Life Technologies and Expression Analysis (LTEA) Assay for Nuclear Factor Kappa B Subunit 1 (NFKB1) using HepaRG (AID 2283521).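 For outcome: TaqMan qRT-PCR transcript normalised to ACTB GAPDH and POLR2A housekeeping genes.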 A digest of the protocol:
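Human HepaRG cells receive eight half-log concentrations, highest 100 uM, for 48 h. NFKB1 expression is then quantified by qRT-PCR and analysed for up- or down-regulation relative to 0.5% DMSO vehicle.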

Read-out in assay [19]: Cellular tumor antigen p53 (Homo sapiens) (UniProt P04637)
In words: LTEA_HepaRG_TP53: Life Technologies and Expression Analysis (LTEA) Assay for Tumor Protein P53 (TP53) using HepaRG (AID 2283537). A digest of the protocol: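 Gain or loss of TP53 mRNA signal is scored relative to 0.5% DMSO after 48 h chemical treatment of HepaRG liver cells, tested in duplicate at eight half-log concentrations up to 100 uM.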

The source made the active and inactive calls. Rule for the calls: active = hit-call score of the fitted dose curve at least 0.9, where 1 is the maximum; inactive = score below 0.9.

Chain of Signal transducer and activator of transcription 3 (Homo sapiens) (P40763 whole entry, looked up): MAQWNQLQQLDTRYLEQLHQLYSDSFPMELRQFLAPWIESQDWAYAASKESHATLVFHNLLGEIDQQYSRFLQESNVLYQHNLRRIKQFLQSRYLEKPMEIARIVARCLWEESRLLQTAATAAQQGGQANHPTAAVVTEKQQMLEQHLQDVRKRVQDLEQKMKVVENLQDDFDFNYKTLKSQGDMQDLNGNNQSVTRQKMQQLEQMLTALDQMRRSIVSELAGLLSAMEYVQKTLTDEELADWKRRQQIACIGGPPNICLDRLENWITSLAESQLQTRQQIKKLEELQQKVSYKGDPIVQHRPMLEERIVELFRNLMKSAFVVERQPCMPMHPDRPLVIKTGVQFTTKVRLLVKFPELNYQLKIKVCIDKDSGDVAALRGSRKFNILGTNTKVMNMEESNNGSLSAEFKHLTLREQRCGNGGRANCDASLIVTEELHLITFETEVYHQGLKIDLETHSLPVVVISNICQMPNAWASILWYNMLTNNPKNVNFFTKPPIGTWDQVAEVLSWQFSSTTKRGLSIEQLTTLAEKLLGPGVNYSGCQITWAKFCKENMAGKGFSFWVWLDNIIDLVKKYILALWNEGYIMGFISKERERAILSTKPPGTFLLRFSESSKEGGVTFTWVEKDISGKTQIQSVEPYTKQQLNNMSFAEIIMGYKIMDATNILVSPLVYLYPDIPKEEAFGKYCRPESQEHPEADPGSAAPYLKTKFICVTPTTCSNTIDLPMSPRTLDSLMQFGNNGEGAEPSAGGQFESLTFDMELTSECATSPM
Chain of Nuclear factor erythroid 2-related factor 2 (Homo sapiens) (Q16236 whole entry, looked up): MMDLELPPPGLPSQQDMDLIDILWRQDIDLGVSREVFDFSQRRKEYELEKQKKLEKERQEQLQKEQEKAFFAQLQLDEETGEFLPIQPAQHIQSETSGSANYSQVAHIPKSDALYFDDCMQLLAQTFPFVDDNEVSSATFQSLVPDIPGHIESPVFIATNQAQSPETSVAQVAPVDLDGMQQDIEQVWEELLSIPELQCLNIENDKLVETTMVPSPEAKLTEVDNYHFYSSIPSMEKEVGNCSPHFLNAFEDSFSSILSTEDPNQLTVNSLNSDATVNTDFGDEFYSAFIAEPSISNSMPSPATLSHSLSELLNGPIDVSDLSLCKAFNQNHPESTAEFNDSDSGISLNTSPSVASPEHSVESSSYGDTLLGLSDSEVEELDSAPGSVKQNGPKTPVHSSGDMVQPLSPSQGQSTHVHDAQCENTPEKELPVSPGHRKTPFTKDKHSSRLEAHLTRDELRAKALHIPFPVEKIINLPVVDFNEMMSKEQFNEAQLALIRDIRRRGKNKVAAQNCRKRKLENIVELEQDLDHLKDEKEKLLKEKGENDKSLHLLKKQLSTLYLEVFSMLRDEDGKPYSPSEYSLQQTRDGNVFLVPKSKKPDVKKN
Chain of Nuclear factor NF-kappa-B p105 subunit (Homo sapiens) (P19838 whole entry, looked up): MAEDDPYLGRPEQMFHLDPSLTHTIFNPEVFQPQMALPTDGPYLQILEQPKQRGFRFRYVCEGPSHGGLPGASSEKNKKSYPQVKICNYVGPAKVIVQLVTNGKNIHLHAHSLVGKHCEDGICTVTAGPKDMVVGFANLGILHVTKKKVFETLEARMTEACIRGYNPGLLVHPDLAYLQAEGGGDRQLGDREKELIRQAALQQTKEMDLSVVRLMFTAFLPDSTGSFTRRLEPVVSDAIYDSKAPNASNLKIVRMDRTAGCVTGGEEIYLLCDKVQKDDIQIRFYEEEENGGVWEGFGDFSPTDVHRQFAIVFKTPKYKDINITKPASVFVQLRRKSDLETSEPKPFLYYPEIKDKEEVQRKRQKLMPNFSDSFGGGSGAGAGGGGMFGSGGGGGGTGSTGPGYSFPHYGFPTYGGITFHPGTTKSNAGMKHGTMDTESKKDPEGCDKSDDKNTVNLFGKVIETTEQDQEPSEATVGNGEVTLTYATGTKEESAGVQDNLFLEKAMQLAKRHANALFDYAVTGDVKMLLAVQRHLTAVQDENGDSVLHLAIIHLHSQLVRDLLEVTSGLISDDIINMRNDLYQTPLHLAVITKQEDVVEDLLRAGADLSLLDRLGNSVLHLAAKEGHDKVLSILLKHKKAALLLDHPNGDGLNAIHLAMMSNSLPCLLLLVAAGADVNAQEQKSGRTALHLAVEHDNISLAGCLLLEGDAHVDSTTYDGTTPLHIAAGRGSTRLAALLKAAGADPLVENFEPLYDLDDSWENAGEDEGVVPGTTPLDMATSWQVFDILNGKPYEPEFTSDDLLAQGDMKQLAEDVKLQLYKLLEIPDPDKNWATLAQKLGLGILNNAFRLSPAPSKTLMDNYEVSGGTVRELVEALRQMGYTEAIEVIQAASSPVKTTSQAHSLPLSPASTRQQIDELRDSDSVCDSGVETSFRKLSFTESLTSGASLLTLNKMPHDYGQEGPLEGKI
Chain of Cellular tumor antigen p53 (Homo sapiens) (P04637 whole entry, looked up): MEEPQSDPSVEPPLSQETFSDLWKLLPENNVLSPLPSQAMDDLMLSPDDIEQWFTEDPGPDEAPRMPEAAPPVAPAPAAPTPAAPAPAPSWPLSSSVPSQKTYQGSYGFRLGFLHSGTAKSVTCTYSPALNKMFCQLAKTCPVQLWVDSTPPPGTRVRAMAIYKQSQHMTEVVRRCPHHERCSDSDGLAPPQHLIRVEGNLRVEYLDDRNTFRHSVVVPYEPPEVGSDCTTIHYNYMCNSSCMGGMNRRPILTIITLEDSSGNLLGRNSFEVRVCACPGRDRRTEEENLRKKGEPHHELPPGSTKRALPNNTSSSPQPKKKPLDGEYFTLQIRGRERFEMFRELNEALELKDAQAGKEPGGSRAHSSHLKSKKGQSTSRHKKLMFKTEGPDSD

For the compound `OC1CCC(C2CCCCC2)CC1` (configuration not stated), the result in assay [1], in assay [2], in assay [3], in [4], in assay [5] and in assay [6] was inactive. For the same compound, the outcome in [7], in assay [8], in assay [9], in assay [10], in [11] and in [12] was inactive. Moreover, the result in [13], in assay [14], in assay [15] and in assay [16] was inactive.

With `CCCCCCCC(=O)O`, the compound was called inactive in [1], in assay [2], in assay [3], in [4], in assay [6] and in [7]. Also, the outcome in assay [8], in [9], in assay [17], in [10], in assay [11] and in [12] was inactive. The outcome in assay [13], in assay [14], in assay [15] and in [16] was inactive. In addition, the AC50 in assay [5] was 12.3 µM (active).

`NC(=O)N(O)[C@@H]1C=C[C@H](Oc2cccc(Oc3ccc(F)cc3)c2)C1`: the AC50 in [18] is 74.4 µM (active); in assay [2], 63.6 µM (active); in [3], 50 µM (active); in assay [5], 81.9 µM (active); in assay [8], 86.1 µM (active); in [9], 76.5 µM (active). In addition, the AC50 in assay [10] was 72.4 µM (active); in [14], 75.5 µM (active); in assay [15] it was 75.8 µM (active); in assay [16], 28.2 µM (active). Besides, the outcome in [1], in assay [4], in [6], in [7], in assay [11] and in assay [12] was inactive. In addition, in assay [13], the outcome was inactive.

Turning to `CCCCCCC(=O)O`, the call in assay [1], in [2], in [3], in assay [4], in [5] and in [6] was inactive. For the same compound, the result in assay [7], in assay [8], in assay [9], in assay [10], in assay [11] and in assay [12] was inactive. The outcome in assay [13], in [19], in assay [14], in assay [15] and in [16] was inactive.

For `CC(C)(C)c1cc(C(C)(C)C)c(O)c(C(C)(C)C)c1`, the call in [1], in assay [2], in assay [4], in assay [5], in assay [6] and in assay [7] was inactive. For the same compound, the compound was called inactive in [8], in [9], in assay [10], in assay [11], in assay [12] and in assay [16]. For the same compound, the AC50 in assay [3] is 23.5 µM (active); in assay [13], 17.9 µM (active); in [14] it was 13.9 µM (active); in assay [15] it was 14.5 µM (active).

In the case of `OCCC(F)(F)C(F)(F)C(F)(F)C(F)(F)C(F)(F)C(F)(F)F`, the compound was called inactive in assay [1], in assay [2], in assay [3], in [4], in assay [5] and in assay [6]. The compound was called inactive in [7], in assay [8], in assay [9], in assay [10], in assay [11] and in [12]. The call in assay [13], in [19], in assay [14], in [15] and in assay [16] was inactive.

Consider `C#C[C@]1(O)CC[C@H]2[C@@H]3CCC4=CC(=O)CC[C@@H]4[C@H]3CC[C@@]21C`, for which the outcome in assay [18], in assay [1], in [3], in assay [4], in [5] and in assay [6] was inactive. Besides, the result in assay [7], in assay [8], in assay [10], in [11], in assay [12] and in [15] was inactive. Further, in [16], the compound was classed as inactive. Also, the AC50 in [2] was 32.1 µM (active); in assay [9], 15.9 µM (active); in assay [13] it was 0.0729 µM (active); in assay [14] it was 2.19 µM (active).
